ChEMBL document CHEMBL3988442, “University of Dundee, Small-Polar-MMV Screening Library” (2021)
For some of these results: Entries with a potency or affinity are not part of this list.

Experiments:
Parameters in all cases: scale not given: direction of the effect not stated beside the values
[1] = biological target: Protein translocase subunit SecA (Escherichia coli (strain K12)) (UniProt P10408); test: Assay to Identify E. coli SecA ATPase Inhibitors; format: functional; conditions: 30 µM
[2] = biological target: T1, Ubiquitin-activating enzyme e1, putative (Leishmania donovani (strain BPK282A1)) (UniProt E9BSI1); test: Leishmania donovani Ubiquitin Activating Enzyme (LdE1); format: functional; conditions: 30 µM
T1 sequence (whole entry): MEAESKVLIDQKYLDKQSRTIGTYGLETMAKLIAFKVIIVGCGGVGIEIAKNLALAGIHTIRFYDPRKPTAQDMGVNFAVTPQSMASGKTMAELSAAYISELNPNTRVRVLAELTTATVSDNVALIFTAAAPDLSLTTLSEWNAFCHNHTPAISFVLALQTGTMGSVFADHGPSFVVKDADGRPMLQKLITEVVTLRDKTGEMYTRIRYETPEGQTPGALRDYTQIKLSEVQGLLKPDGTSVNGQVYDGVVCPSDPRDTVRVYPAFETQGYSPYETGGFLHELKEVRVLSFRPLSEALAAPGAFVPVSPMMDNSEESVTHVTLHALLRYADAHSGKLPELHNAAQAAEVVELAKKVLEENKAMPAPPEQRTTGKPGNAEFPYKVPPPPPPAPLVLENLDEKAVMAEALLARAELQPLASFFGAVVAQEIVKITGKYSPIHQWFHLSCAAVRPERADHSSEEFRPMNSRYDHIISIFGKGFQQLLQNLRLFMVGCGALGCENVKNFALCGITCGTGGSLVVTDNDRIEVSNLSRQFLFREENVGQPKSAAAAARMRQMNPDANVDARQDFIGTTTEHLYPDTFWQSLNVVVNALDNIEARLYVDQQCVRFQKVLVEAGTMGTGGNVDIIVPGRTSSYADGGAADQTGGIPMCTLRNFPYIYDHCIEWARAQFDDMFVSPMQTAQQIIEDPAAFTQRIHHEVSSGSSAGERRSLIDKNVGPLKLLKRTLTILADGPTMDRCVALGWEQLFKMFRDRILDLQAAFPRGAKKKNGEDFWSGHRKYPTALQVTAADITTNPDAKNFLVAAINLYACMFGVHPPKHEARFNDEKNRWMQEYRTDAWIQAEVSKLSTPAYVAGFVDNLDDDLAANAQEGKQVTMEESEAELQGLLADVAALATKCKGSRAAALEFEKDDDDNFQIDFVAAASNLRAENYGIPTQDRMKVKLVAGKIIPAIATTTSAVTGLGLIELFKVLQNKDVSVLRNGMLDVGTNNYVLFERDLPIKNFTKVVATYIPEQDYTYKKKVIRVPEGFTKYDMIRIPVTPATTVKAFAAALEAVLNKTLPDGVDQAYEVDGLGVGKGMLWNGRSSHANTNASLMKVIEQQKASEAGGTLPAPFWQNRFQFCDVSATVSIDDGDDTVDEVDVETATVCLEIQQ

[3] = biological target: AMP-activated protein kinase, AMPK (Homo sapiens) (UniProt P54646+O43741+P54619+Q9UGJ0+Q9Y478+Q13131+Q9UGI9); test: AMP-dependent Kinase enzyme assay. An in vitro enzyme assay that detects ADP turnover that is directly proportional to AMPK activity. This uses naive AMPK that is activated during the assay with MK-8722; format: functional; conditions: 30 µM
[4] = biological target: Sialic acid-binding Ig-like lectin 9 (Homo sapiens) (UniProt Q9Y336); test: Hs-Siglec9 ALPHAscreen SOP 20170721; conditions: 10 µM
Trypanosoma cruzi = test: Trypanosoma cruzi phosphomannomutase and mannose-1-phosphate guanylyltransferase assay; format: functional; conditions: 10 µM
[5] = biological target: T2, Arginase-2, mitochondrial (Homo sapiens) (UniProt P78540); test: in vitro enzyme assay to detect the production of urea directly proportional to the activity of Arginase II; format: functional; conditions: 33.3 µM; further: in the data most compounds retested in dose-response had high values
T2 sequence (whole entry): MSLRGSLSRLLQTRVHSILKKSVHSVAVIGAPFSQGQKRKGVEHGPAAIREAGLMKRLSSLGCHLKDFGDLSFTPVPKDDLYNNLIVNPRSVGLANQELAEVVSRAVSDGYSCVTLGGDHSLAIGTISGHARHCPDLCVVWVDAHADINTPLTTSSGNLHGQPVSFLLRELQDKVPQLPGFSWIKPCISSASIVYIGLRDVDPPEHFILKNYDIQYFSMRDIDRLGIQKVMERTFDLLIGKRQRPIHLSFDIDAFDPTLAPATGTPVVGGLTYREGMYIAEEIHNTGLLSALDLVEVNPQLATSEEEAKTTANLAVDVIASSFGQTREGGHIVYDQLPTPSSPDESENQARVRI

[6] = biological target: T3, Proteasome subunit beta (Trypanosoma cruzi) (UniProt O96673); test: Trypanosoma cruzi proteasome chymotrypsin-like activity (TcProtChymo) assay.; further: in the data most compounds retested in dose-response had high values; format: functional; conditions: 9.37 µM
T3 sequence (whole entry): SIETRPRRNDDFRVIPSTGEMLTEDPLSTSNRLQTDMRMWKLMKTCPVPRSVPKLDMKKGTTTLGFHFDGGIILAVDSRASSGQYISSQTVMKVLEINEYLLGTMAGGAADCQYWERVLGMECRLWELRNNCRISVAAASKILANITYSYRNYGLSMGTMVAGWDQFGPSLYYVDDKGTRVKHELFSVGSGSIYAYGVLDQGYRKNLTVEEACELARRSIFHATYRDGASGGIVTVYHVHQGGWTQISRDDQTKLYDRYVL

Homo sapiens = species: Homo sapiens; test: To identify inhibition of the IFN signalling (Jak-Stat) pathway via expression of an eGFP reporter gene under the control of an IFN-stimulated response element (ISRE) containing MxA promoter.; format: functional; conditions: 30 µM
[7] = biological target: T4, Tyrosyl-tRNA synthetase, putative (Trypanosoma cruzi (strain CL Brener)) (UniProt Q4DSP6); test: Trypanosoma cruzi tyrosyl tRNA synthetase (TcYRS) _High Tyrosine SOP; format: functional; conditions: 30 µM; further: in the data most compounds retested in dose-response had high values
T4 sequence (whole entry): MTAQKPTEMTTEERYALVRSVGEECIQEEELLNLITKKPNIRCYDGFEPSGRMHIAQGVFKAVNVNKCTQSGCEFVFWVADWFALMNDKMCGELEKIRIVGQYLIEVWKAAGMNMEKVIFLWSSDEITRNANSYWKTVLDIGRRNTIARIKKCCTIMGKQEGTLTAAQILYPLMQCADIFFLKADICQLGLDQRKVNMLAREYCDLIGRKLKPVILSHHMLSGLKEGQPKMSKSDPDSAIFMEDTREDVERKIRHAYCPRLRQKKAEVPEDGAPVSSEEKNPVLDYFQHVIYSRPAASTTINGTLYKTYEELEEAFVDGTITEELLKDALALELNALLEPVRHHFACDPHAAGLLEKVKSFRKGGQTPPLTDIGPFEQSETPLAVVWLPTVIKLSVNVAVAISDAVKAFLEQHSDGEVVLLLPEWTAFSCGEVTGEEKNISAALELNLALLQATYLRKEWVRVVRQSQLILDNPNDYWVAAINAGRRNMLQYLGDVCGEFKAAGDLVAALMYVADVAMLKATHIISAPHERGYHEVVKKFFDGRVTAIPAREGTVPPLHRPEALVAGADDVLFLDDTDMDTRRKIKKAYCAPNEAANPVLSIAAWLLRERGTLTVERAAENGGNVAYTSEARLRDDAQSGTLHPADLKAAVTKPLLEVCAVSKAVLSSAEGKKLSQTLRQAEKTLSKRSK

[8] = biological target: T4, Tyrosyl-tRNA synthetase, putative (Trypanosoma cruzi (strain CL Brener)); test: Trypanosoma cruzi tyrosyl tRNA synthetase (TcYRS) SOP; format: functional; conditions: 30 µM
[9] = biological target: Chromo domain-containing protein 1 (Saccharomyces cerevisiae (strain ATCC 204508 / S288c) (Baker's yeast)) (UniProt P32657); test: ScCHD-1 Enzyme Inhibition Assay; format: functional; conditions: 30 µM; further: in the data most compounds retested in dose-response had high values
Chain of Chromo domain-containing protein 1 (Saccharomyces cerevisiae (strain ATCC 204508 / S288c) (Baker's yeast)) (P32657 whole entry, the tested form may be a part): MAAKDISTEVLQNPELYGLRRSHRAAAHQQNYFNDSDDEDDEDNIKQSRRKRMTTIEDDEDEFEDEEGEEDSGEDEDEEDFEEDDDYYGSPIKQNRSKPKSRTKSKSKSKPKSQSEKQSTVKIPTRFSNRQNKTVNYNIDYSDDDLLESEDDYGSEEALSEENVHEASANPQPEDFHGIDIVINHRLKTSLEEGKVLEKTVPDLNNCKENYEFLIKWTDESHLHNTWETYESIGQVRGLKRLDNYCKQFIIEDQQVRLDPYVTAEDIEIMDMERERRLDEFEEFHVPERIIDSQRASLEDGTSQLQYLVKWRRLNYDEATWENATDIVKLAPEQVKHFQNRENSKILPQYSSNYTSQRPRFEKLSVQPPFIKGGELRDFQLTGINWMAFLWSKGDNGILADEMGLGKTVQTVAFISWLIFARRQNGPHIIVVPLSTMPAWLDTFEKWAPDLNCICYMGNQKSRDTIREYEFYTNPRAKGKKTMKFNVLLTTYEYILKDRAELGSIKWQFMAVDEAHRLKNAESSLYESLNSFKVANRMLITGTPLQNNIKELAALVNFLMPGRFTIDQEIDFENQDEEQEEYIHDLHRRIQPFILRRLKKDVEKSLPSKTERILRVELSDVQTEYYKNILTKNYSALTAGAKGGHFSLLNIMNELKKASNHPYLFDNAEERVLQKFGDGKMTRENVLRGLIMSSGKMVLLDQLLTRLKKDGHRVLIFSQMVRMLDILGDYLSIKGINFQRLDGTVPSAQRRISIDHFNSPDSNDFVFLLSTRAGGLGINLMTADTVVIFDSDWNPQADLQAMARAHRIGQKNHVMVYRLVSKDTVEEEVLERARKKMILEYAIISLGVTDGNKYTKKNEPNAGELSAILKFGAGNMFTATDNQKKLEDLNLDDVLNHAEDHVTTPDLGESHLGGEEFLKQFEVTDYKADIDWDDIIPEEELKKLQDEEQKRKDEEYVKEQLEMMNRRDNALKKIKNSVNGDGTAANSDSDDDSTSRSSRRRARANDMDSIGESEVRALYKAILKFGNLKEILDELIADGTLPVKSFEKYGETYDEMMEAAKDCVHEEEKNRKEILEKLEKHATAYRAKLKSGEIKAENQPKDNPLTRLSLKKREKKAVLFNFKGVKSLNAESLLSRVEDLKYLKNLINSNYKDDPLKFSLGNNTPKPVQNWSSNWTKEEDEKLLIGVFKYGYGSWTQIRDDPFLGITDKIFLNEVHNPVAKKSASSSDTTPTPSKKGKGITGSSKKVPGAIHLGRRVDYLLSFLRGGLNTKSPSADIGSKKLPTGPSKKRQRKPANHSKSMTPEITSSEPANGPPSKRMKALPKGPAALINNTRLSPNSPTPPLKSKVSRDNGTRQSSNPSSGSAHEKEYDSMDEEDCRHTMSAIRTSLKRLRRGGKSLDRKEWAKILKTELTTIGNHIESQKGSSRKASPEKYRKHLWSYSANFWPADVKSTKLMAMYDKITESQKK

Chain of Protein translocase subunit SecA (Escherichia coli (strain K12)) (P10408 whole entry): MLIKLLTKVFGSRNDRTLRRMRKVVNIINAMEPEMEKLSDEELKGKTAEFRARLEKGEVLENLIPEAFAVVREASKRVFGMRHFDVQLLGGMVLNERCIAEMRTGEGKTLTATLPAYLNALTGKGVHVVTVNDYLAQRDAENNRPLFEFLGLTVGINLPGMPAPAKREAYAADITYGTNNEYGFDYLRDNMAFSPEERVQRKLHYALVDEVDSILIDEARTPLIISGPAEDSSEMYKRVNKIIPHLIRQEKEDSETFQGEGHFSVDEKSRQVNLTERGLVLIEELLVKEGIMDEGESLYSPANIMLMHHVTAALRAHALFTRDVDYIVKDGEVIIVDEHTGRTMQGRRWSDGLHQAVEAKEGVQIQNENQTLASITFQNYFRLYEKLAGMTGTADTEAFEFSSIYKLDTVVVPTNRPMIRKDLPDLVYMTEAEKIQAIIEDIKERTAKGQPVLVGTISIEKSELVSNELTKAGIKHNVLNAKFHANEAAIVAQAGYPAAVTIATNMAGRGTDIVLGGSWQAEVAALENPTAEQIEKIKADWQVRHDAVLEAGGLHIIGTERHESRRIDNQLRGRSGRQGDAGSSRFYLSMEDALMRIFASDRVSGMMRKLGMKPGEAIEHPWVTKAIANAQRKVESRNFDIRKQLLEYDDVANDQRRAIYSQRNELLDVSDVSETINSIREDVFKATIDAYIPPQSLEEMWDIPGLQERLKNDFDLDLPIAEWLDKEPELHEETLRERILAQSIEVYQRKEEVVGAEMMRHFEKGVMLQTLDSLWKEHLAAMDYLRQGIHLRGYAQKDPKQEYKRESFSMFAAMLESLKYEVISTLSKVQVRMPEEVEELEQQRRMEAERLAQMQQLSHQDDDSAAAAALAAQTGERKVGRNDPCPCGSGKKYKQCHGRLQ
Chain of Sialic acid-binding Ig-like lectin 9 (Homo sapiens) (Q9Y336 whole entry): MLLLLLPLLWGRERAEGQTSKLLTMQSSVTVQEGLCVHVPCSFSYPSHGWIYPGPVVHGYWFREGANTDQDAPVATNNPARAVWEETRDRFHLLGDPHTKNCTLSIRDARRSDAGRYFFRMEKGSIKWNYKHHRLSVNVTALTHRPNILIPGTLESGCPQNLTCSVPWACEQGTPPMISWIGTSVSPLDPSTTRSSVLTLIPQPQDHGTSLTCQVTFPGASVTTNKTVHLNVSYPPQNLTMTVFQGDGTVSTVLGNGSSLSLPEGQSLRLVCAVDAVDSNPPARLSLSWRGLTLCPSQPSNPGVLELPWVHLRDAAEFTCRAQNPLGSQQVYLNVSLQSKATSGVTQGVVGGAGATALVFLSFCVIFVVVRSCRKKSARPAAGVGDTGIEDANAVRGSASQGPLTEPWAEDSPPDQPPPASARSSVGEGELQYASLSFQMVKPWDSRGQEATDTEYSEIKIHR

SMILES	Percent Effect [1] [%]	Percent Effect [2] [%]	Percent Effect [3] [%]	Percent Effect [4] [%]	Percent Effect (Trypanosoma cruzi) [%]	Percent Effect [5] [%]	Percent Effect [6] [%]	Percent Effect (Homo sapiens) [%]	Percent Effect [7] [%]	Percent Effect [8] [%]	Percent Effect [9] [%]
c1cnc(-c2nc(CN3CCCC(Cn4cncn4)C3)cs2)nc1 (stereo not given)	-3.67	8.11	-6.35	6.78	-4.81	-0.802	11	10.9	6.4	6.17	-4.11
Cc1nn(C)c(N(C)C)c1CNCc1ccccc1Cn1cncn1	-6.25	6.33	-0.0601	1.64	-1.33	0.215	6.52	3.54	3.12	-5.06	-11.2
CCC(NC(=O)C1CCN(S(C)(=O)=O)CC1)c1ccc(OC)c(OC)c1 (stereo not given)	-2.12	-2.6	3.25	-1.28	-1.48	-5.52	11.2	-4.52	3.23	1.24	3.51
CCc1noc(CN2CCCN(C(N)=O)CC2)n1	-0.23	0	5.45	11.3	-6.7	4.94	5.98	21.4	-1.48	-8.86	-6.21
CC(C)N1CCC(Cc2cc(-c3cccc(C(=O)O)c3)ncn2)C1 (stereo not given)	1.6	-9.46	7.52	4.36	-1.78	-0.232	2.5	0.46	2.15	1.3	20.8
O=C(Cn1ccc2ccc(Br)cc21)NCc1ccc(C(=O)O)cc1	-2.06	-5.26	4.18	-0.116	-7.69	-3.55	9.88	-5.25	-10.6	-13	-4.34
O=C([C@@H]1C[C@@H]2CCN(CCc3ccccc3)C[C@H]2O1)N1CCCC1	1.08	8	15	-9.77	-7.09	8.62	14.7	-9.49	4.25	8.97	0.575
CCOCCC(=O)Nc1cccc(Oc2ccccn2)c1	-5.45	0	-0.587	2.14	0.487	2.37	0.288	-0.792	0	-5.2	6.72
O=C(c1n[nH]c2ccccc12)N1CCCC1c1noc(C2CC2)n1 (stereo not given)	-4.36	7.59	-0.141	0.249	8.4	5.32	1.39	-4.43	4.43	13.9	-5.81
Cc1ccc(S(=O)(=O)NC2CC2)cc1C	1.16	-1.39	-6.59	11.8	0.875	20.3	0	28.3	-1.05	0	0.926
CCC1=N[C@@]2(CC[C@@H]3CN(C(=O)NCC(C)C)C[C@@H]32)C(=O)N1CC(C)C	-3.96	8	0.0094	5.84	4.25	-55	12.8	2.46	8.33	10	-6.18
Cn1c(Cn2ccnc2)nnc1C1CCN(Cc2cccnc2N)CC1	-2.31	-9.72	1.79	-9.15	-2.62	3.53	9.12	-8.94	2.1	2.56	-3.65
Cc1csc(CCCNC(=O)[C@H]2CNC[C@@H](C(=O)N3CCCC3)C2)n1	-4.06	8.22	0.0773	8.38	-1.39	0.399	15.8	-8.49	10.4	11.1	-1.73
CC1CCN(S(=O)(=O)NCC2CCOc3ccccc3C2)CC1 (stereo not given)	-7.79	2.6	4.04	4.95	-2.46	-8.28	6.16	23.1	0	3.7	-0.0656
CCn1nc(C(C)C)cc1C(=O)NCCCOC	-2.71	6.94	0.234	-3.62	6.51	-1.77	14.7	-30.8	4.21	12.8	-4.31
COc1ccnc(N2CCN(C(=O)CCc3nccs3)CC2)n1	0.0461	8.11	-3.33	0.0327	-1.54	-2.38	12.1	14.1	2.65	7.32	-3.79
CO[C@H]1CCN(S(=O)(=O)c2cn(C)cn2)[C@H]1Cc1cccnc1	-3.74	8	-3.32	-5.55	6.37	-49.6	7.86	-0.203	3.12	15	-9.19
O=C(CCc1ccsc1)NCC1CCN(c2ccccc2)C1 (stereo not given)	0.538	-6.94	-4.41	-4.12	-6.51	5.3	18.4	9.93	6.32	7.69	-1.39
CC[C@@]1(O)CCN(C(=O)c2ccsc2)C[C@H]1O	-3.94	4.17	-1.21	-6.46	-2.82	3.09	12.3	-3.4	4.21	5.13	0.37
O=C(CN1CCCCC1Cn1cncn1)NC1CCN(C2CC2)CC1 (stereo not given)	-0.975	-2.7	-4.13	22.5	3.28	-1.43	5.86	2.27	2.65	7.32	-11.3
